High-throughput results as filed in PubChem.
In the library only some 8.3% were active in any assay of this set; here they are far more common.
HCV inh: HCV inhibition; Huh7.5.1 HCVcc-Cre infection, luciferase reporter, 44 h; Potency, µM (doses to about 41.8 µM), for the others: at the highest dose activity change, negative = inhibition, usual class: inhibitors; hit rate 3.4% among 340,000; further: potency means the concentration at half of the fitted maximal effect
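Cells (1,000/well) were plated 4 h before compound, then infected with HCVcc-Cre virus (~0.5 moi). After 44 h further culture, infection was read as luciferase luminescence following a 15 min substrate incubation at room temperature.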
Marburg entry inh: Marburg virus entry inhibition. Marburg virus pseudotyped entry inhibition, cell reporter. Potency, µM (top dose mostly 37.8 µM), for inactives: top-dose activity change, negative = inhibition, actives largely listed as inhibitors. hit rate 1.8% among 300,000. AID 540276; calls by dose curve; tested in HEK293 cells; further: potency means the concentration at half of the fitted maximal effect
FMDV inh: blocks foot and mouth disease virus; FMDV antiviral cell-based qHTS; Potency, µM (top dose mostly 57.9 µM), inactives show at the top dose activity change, negative = inhibition, hits mostly inhibitors; hit rate 1.2% among 410,000; AID 1159524; calls by dose curve; tested in HEK293T cells; further: read-out not given here; potency means the concentration at half of the fitted maximal effect; nearly all actives have a fitted effect of over 45% in size
Giardia FBPA inh: Giardia lamblia aldolase inhibition. A8B2U2. purified Giardia FBPA. Potency, µM (titrated, usually from 59.6 µM), without a hit: at the top dose activity, negative = inhibition, actives largely listed as inhibitors. hit rate 0.71% among 290,000. AID 2451; further: potency means the concentration at half of the fitted maximal effect; nearly all actives have a fitted effect of over 55% in size
Target sequence (A8B2U2 whole entry, looked up): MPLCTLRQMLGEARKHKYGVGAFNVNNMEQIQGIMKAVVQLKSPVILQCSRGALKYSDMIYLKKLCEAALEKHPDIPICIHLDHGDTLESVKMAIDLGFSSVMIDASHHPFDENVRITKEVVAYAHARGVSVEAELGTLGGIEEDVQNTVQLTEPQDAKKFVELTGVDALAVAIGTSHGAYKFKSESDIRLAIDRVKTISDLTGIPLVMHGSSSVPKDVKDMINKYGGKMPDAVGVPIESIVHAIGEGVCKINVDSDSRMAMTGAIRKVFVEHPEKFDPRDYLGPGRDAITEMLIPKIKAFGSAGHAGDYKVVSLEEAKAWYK
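Giardia FBPA (40 nM reagent) was preincubated 10 min at RT with compound (up to 57.5 uM final), then substrate plus GAPDH/TPI/NAD/arsenate coupling system with diaphorase/resazurin was added; resorufin fluorescence (525/598 nm) was read after 20 min.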
HCMV antiviral: human cytomegalovirus inhibition | AID 1259415 | activity change, negative = inhibition, % at 57.5 µM | HFF cells, HCMV-luciferase reporter, 72 h; stronger effect = lower value | hit rate 4.5% among 410,000; in the data active means activity change below about -60%; inconclusive means no clear call, values can overlap the other calls; inactive means above about -39%
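Two-dose cell screen: HFF monolayers treated with compounds and infected with luciferase-expressing HCMV at 1 PFU/cell, 72 h at 37C, then lysed for luciferase measurement.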
LASV entry inh: blocks Lassa virus binding to or entry into cells; Lassa virus pseudotype entry inhibition, cell reporter; Potency, µM (top dose mostly 37.9 µM), without a hit: at the highest dose activity change, negative = inhibition, most hits filed as inhibitors; hit rate 1.2% among 300,000; calls by dose curve; tested in HEK293 cells; further: potency means the concentration at half of the fitted maximal effect; nearly all actives have a fitted effect of over 50% in size
* hit, by the source's call; u = inconclusive; x = not tested or not shown; + = active, no number; [ ] = another dose, or the depositor's remark. Unless noted, the call rests on the fitted dose curve; in most records, active means well fitted curve in the direction sought with a large enough effect; inconclusive means small, poorly fitted or top-dose-only effect, or another doubt; inactive means no such curve, though single readings can be large; an effect the other way counts as inactive or inconclusive. On the % scale 0 is the no-effect control and ±100 the full control effect.

SMILES | HCV inh | Marburg entry inh | FMDV inh | Giardia FBPA inh | HCMV antiviral | LASV entry inh
Cc1c(/C=N\NC(=O)C2COc3ccccc3O2)c2ccccc2n1C (stereo not drawn) | u | -20% | -2% | 3% | -86* | u
Cc1cccc(C=NNc2cc(C)c3cccc(C)c3n2)n1 | x | x | x | x | 34 | x
COc1cccc(-n2c(/C=C/c3ccccc3O)nc3ccccc3c2=O)c1 | x | x | 0% | x | u | u
O=c1c2ccccc2nc2n1C(CSCc1ccc(Cl)cc1)CS2 (stereo not drawn) | 10µM* | u | u | -12% | u | -22%
COc1nc(N2CCOCC2)nc(-n2cccc2)n1 | 0.89µM* | u | -14% | 5% | 18 | 9%
Cc1ccccc1-c1nn(-c2ccc(F)cc2F)cc1CNCCCN(C)C | 3.2µM* | 3.5µM* | -11% | -1% | u | u
COc1ccc(-n2c(=S)[nH]c3ccc(C)cc3c2=O)cc1 | x | x | -26% | x | 5 | x
COc1cc(OC)cc(C(=O)Nc2sc3c(c2C(N)=O)CCC3)c1 | 2µM* | 0%[46.1 µM] | 4% | 9% | -16 | u
COc1ccc(CN(C)CC(O)COC(c2ccc(OC)cc2)c2ccc(OC)cc2)cc1 (stereo not drawn) | u | u | -7% | -1% | 12 | u
CCN(CC)CCCOC(=O)C(OC(C)C)(c1ccccc1)c1ccccc1 | 7.1µM* | 12µM* | u | -11% | -37 | 16µM*
O=C(c1ccccc1)N1CCN(CCc2ccccc2)CC1 | 4% | x | -17% | -3% | 133 | x
CCC(=O)N1CCN(c2nc(-c3ccccc3)c3c(c2C#N)CCCC3)CC1 | 10µM* | -20% | u | 5% | -36 | u
FC(F)(F)c1cc(-c2cccs2)nc(-n2cc(Br)cn2)n1 | 11µM* | 2% | u | -1% | 2 | 1%
Oc1ccc2ccccc2c1C=Nc1ccccc1Br | 4% | x | 10% | 7% | -12 | x
C=Cn1ccnc1P(=S)(c1ccccc1)c1nccn1C=C | 20% | 1%[46.1 µM] | 2% | -2% | -25 | 6%
COc1ccc(CNC(=O)Cn2ncn3nc(-c4cccs4)cc3c2=O)cc1 | x | 9%[46.1 µM] | -4% | x | -17 | 4%[46.1 µM]
CCc1cccc(CC)c1NC(=O)CN1CC(C)SC1=NC1CCCCC1 (stereo not drawn) | 4% | u | -13% | 1% | -63* | u
COc1ccccc1-c1cc(-c2ccc(C)cc2)nc(SCc2nnc(-c3ccccc3)o2)c1C#N | -2% | u | 15% | 0% | -22 | -26%
COc1cc(C(=O)NC(=S)Nc2ccc3c(c2)C(=O)N(C)C3=O)cc(OC)c1OC | 10µM* | 10% | u | u | 13 | 19%
Cc1cc(C)c(C#N)c(SCc2cn3c(C)cccc3n2)n1 | u | 7% | -17% | -17% | -63* | 0%
Fc1ccc(C2=Nc3cccc4cccc(c34)N2)cc1 | 2% | x | 19% | -3% | 20 | x
Cc1ccc(-n2ncc3c(SCc4cccc(C)c4)ncnc32)cc1 | -13% | u | 8% | 4% | -3 | 2%
Cc1ccc2nc(-c3ccncc3)c(NC3CCCCC3)n2c1 | u | 12%[46.1 µM] | -29% | -1% | -10 | 2%
Cc1cccc(OCC(=O)Nc2ccc3c(c2)nc(CCN2CCN(C)CC2)n3C)c1 | -19% | 17% | -21% | 0% | u | 14%
CCOC(=O)C1=C(C)N(CC(C)C)C(=O)/C1=C\c1cccs1 | u | 12%[46.1 µM] | -4% | 5% | -27 | 4%
CC1C(=O)OC2C(O)C34C5CC(C(C)(C)C)C36C(OC(=O)C6O)OC4(C(=O)O5)C12O (stereo not drawn) | x | x | -16% | 9% | x | x
COC(=O)Cn1c(=NC(=O)c2nc3ccccc3s2)sc2cc(S(N)(=O)=O)ccc21 | u | 13% | 0% | 1% | -89* | 0%
CCOc1ccc(NC(=O)Cc2ccc(-n3c(C)nc4cccnc43)cc2)cc1 | x | x | -15% | x | u | 2%[46.1 µM]
C[C@H]1CC2C3CCC4=CC(=O)C=C[C@]4(C)[C@@]3(Cl)[C@@H](O)C[C@]2(C)[C@@]1(O)C(=O)CO (stereo partly drawn) | x | 6% | x | x | x | -10%
Cc1cccc(NS(=O)(=O)c2c(C)nc3sccn3c2=O)c1C | x | x | 39% | x | -5 | 16%[46.1 µM]
